Rows were chosen to be rich in hits. Some 32% of all compounds tested hit in one or more screens of this group.
CYP2C19 activ: human CYP2C19 activators, primary screen, biochemical, luminescence | Cytochrome P450 2C19 (Homo sapiens), P33261 | recombinant CYP2C19, luciferin-H EGE luminescence; stronger effect = higher value; 0 = fully inhibited enzyme, 1 = untreated enzyme | activation factor at 5 µM | 96,000 tested, under 10 active;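 active = activation factor of at least 2 at 5 µM in the primary screen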;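 also: 0 = wells with 2.5 mM tranylcypromine and 1 = vehicle-only wells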
CYP2C9 inh: blockers of cytochrome P450 2C9 activity – biochemical, luminescence, ADME assay, primary screen | P11712 | CYP2C9 Supersomes, luciferin-H conversion | AID 777, 2007 | 96,000 compounds, 20% hits | inhibition, % at 5 µM;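 active = blocking of liver enzyme CYP2C9 beyond about 50% at 5 µM, limit read from the data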
Target sequence (P11712 whole entry, looked up): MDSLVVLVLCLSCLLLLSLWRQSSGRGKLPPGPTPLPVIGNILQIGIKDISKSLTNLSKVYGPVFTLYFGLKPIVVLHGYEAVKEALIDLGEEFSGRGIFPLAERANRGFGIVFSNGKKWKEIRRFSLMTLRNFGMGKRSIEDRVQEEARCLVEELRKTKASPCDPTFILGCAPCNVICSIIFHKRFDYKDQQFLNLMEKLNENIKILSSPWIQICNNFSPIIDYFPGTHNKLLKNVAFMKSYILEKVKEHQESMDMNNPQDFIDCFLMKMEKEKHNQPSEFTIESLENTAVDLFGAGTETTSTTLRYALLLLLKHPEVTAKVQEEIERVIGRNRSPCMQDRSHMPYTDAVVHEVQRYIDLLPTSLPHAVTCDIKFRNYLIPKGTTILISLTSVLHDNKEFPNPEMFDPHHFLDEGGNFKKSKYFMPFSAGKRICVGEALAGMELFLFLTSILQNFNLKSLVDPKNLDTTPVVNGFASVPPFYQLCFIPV
CYP2C19 inhib: blockers of cytochrome P450 2C19 activity – biochemical, luminescence, ADME assay, primary screen; inhibition, % at 5 µM; CYP2C19 Supersomes, luciferin-H EGE luminescence, 30 min; 96,000 compounds, 21% hits;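 active = CYP2C19 inhibition above a set limit at 5 µM in the primary screen, cut at about 50% in these data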;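 also: plate controls were negative control wells for no effect and 2.5 mM tranylcypromine positive control for full effect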
CYP2C9 act: human CYP2C9 activators, primary screen, biochemical, luminescence; recombinant CYP2C9, luciferin-H conversion; stronger effect = higher value; factor 1 = untreated enzyme, 0 = blocked; activation factor at 5 µM; 96,000 compounds, 1.4% hits;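 active = activation factor of 2 or more for CYP2C9 at a 5 µM dose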;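 also: 0 = sulfaphenazole-blocked wells and 1 = vehicle-only wells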
PostGolgi yeast: phenotypic screen on post-Golgi transport, primary screen; 98,000 compounds, 0.9% hits; AID 739, 2007; post-Golgi transport phenotypic cell assay; inhibition, % at 10 µM;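 also: yeast cells grown in 1536-well plates; yeast grown about 18 h at 30C before absorbance read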
PostGolgi ctrl: growth inhibition of yeast control strain, primary screen, counter-screen for post-Golgi transport modulator project | AID 738, 2007 | efflux-deficient yeast background strain, growth absorbance A615, 16 h | inhibition, % at 10 µM | 98,000 compounds, 5% hits
Starred values were filed as active, the others as inactive; . = no result given. Rule as the data show it, unless noted: active = inhibition above about 30%; inactive = the rest.

SMILES | CYP2C19 activ | CYP2C9 inh | CYP2C19 inhib | CYP2C9 act | PostGolgi yeast | PostGolgi ctrl
CS(=O)(=O)N(Cc1ccc(C(=O)NCCSCc2ccco2)cc1)c1ccccc1 | 0.4 | 85* | 55* | 0.2 | -4 | -3
CCC1SC2=NC(C)=C(C(=O)OCCOC)C(c3ccc(C(=O)OC)cc3)N2C1=O (configuration not stated) | 0.3 | 65* | 65* | 0.3 | 2 | -3
CCn1c(CNC(=O)c2ccco2)nnc1SCC(=O)Nc1cc(C(F)(F)F)ccc1Cl | 0.7 | 2 | 32 | 1 | 1 | 19
Cc1ccc(NS(=O)(=O)c2cc(C(N)=O)ccc2C)cc1 | 0.1 | 67* | 94* | 0.3 | 4 | 3
COC(=O)COc1ccc(S(=O)(=O)NCCC2=CCCCC2)cc1C | 0 | 8 | 99* | 0.9 | 6 | 6
COc1ccccc1C1NC(=O)NC(C)=C1C(=O)Nc1cccc(C)c1C (configuration not stated) | 0.7 | 18 | 31 | 0.8 | -4 | 1
Cc1ccccc1NC(=O)CC1SCCNC1=O (configuration not stated) | 1 | 9 | -2 | 0.9 | -6 | 3
O=C(CCN1C(=O)COc2ccccc21)NCCN1CCN(c2cccc(Cl)c2)CC1 | 0.9 | 2 | 14 | 1 | 2 | -6
COc1ccc(C(CNC(=O)COc2ccccc2C#N)N2CCOCC2)cc1 (configuration not stated) | 0.6 | 60* | 41 | 0.4 | -7 | 0
COc1ccc(C)cc1NS(=O)(=O)c1cn(C)c(=O)n(C)c1=O | 0.6 | -9 | 37 | 1.1 | 13 | -8
CCCOc1cccc(NC(=O)c2cc(C)oc2C)c1 | 0.8 | 9 | 16 | 0.9 | 7 | 0
c1ccc(-c2cc(N3CCCCC3)ncn2)cc1 | 0.1 | 21 | 87* | 0.8 | 16 | 9
CC(C)Sc1nnc(NC(=O)C2CC2)s1 | 0.9 | -12 | 6 | 1.1 | . | .
COc1cc(OC)cc(C(=O)NCc2cccnc2)c1 | 0.4 | 2 | 62* | 1 | -2 | 4
O=C(NC1CC1)C1CCN(c2ncnc3c2sc2cccc(F)c23)CC1 | 0.4 | 73* | 61* | 0.3 | 1 | 28
Cn1c(C(=O)NC2CCCC2)cc2c(=O)n(C)c3ccccc3c21 | 0.4 | 5 | 56* | 1 | -6 | 2
COc1ccc(CCNS(=O)(=O)c2cn(C)c(=O)n(C)c2=O)cc1OC | 0.8 | 4 | 22 | 1 | -5 | 2
CC1(C)NC(=O)N(CC(O)COc2ccccc2C(=O)N2CCCCC2)C1=O (configuration not stated) | 0.9 | 17 | 14 | 0.8 | 13 | -4
Cc1ccc(C)c(N(CC(=O)NC2CCCC2)C(=O)CCCC(=O)Nc2ccccn2)c1 | 0.2 | 83* | 80* | 0.2 | 1 | 25
CCCC(c1nnnn1C(C)(C)CC)N1CCN(C2CCCC2)CC1 (configuration not stated) | 0.4 | 35 | 60* | 0.6 | -8 | 2
CCCCSC1=C(C#N)C(c2ccccc2C)CC(=O)N1 (configuration not stated) | 0.6 | 29 | 42 | 0.7 | 11 | 33*
O=C1C=C(NCc2ccncc2)CC(c2ccccc2)C1 (configuration not stated) | 0 | 45 | 96* | 0.6 | -9 | 15
CCCn1c(=O)c2ccccc2n2c(SCC(=O)c3cc(C)n(CCOC)c3C)nnc12 | 0.5 | 26 | 48 | 0.7 | . | .
COc1cc(NC(=O)CSCC(=O)Nc2cccc(C(F)(F)F)c2)c(Cl)cc1Cl | 0.7 | 50* | 31 | 0.5 | 7 | 28
Cc1cc(C)nc(NN2C(=O)/C(=C/c3ccccc3)SC2=S)n1 | 1 | 24 | 5 | 0.8 | 6 | 8
SMILES | CYP2C19 activ | CYP2C9 inh | CYP2C19 inhib | CYP2C9 act | PostGolgi yeast | PostGolgi ctrl
CCOc1ccc2nc(NS(=O)(=O)Cc3ccccc3)sc2c1 | 0.2 | 96* | 77* | 0 | 0 | 1
CCN(CC)c1ccc2cc(-c3nnc(-c4ccncc4)o3)c(=O)oc2c1 | 0.7 | 36 | 30 | 0.6 | -1 | 51*
COc1ccc(CCNC(=O)c2ccc(N3CCCC3=O)cc2)cc1OC | 0.9 | 8 | 13 | 0.9 | 4 | -4
Cn1cccc1Cc1nnc(SCC(=O)Nc2ccccc2F)n1CCc1ccccc1 | 0.8 | 24 | 20 | 0.8 | -2 | 11
CCCC1(C)SC(NC(C)=O)=NN1C(C)=O (configuration not stated) | 1 | -18 | -4 | 1.2 | -6 | -3
O=C(CC1SC2=NCCN2C1=O)Nc1ccc(Br)cc1 (configuration not stated) | . | . | . | . | 5 | -1
Cc1ccc(-c2csc3nnc(SCC(=O)N4CCN(Cc5ccccc5)CC4)n23)cc1 | 0.4 | 68* | 57* | 0.3 | 0 | 10
O=C(NC(Nc1nc2ccccc2s1)(C(F)(F)F)C(F)(F)F)c1ccccc1 | 0.2 | 92* | 76* | 0.1 | 2 | 7
CCOc1ccc(N(CC(=O)Nc2cccc(Cl)c2)S(=O)(=O)c2c(C)noc2C)cc1 | 0.7 | 36 | 26 | 0.6 | 7 | 45*
O=C(COC(=O)C1(c2ccccc2F)CCCC1)N1CCN(C(=O)c2ccco2)CC1 | 1 | 5 | 1 | 1 | -8 | 19
COc1ccccc1C1SCCN1S(C)(=O)=O (configuration not stated) | 0.4 | -28 | 57* | 1.3 | 8 | 15
CCC(C)(C)n1nnnc1C(C(C)C)N1CCSCC1 (configuration not stated) | 0.6 | 20 | 41 | 0.8 | 4 | 7
Brc1cccc(-c2nnc3sc(CN4CCCCC4)cn23)c1 | 0.6 | 50* | 37 | 0.5 | -10 | 8
COc1ccc(C2CCCN2C(=O)Nc2cccc(C(C)=O)c2)cc1OC (configuration not stated) | 0.9 | 20 | 10 | 0.8 | -12 | 0
Cc1ccc2c(c1)c(C)c(C)n2CC(O)Cn1nc(C)cc1C (configuration not stated) | 0 | 77* | 97* | 0.2 | -10 | -7
O=c1nc2n(c3c4c(sc13)CCC4)CCC2 | 0.8 | 7 | 15 | 0.9 | 3 | -3
COc1ccc(/C=C2\CN(Cc3ccccc3)C/C(=C\c3ccc(OC)cc3OC)C2=O)c(OC)c1 | 0.8 | 18 | 20 | 0.8 | -6 | 8
COC(=O)C1=C(C)N(CCc2ccc(OC)c(OC)c2)C(=O)/C1=C\N(C)C | 0.9 | 3 | 14 | 1 | -1 | -2
CN1C(=S)SC(/[N+]([O-])=C\c2ccco2)C1(C)C (configuration not stated) | 1 | -9 | 0 | 1.1 | -8 | 5
CCCCC(=O)Nc1nc(C)c(-c2csc(Nc3cc(OC)ccc3OC)n2)s1 | 0.9 | 79* | 10 | 0.2 | -2 | 14
CCOC(=O)C1=C(c2ccccc2)OC(N)=C(C#N)C1C1CCCCC1 (configuration not stated) | 0.8 | 37 | 18 | 0.6 | -5 | 19
C=C(C)Cn1c(C2CC(=O)N(Cc3ccccc3)C2)nc2ccccc21 (configuration not stated) | 0.4 | 71* | 55* | 0.3 | . | .
COc1ccccc1-c1nn2c(=O)cc(C)nc2s1 | 0.8 | -47 | 18 | 1.5 | -4 | 1
COc1ccc(Cn2nnnc2C(c2cccs2)N2CCOCC2)cc1 (configuration not stated) | 0.1 | 56* | 86* | 0.4 | 7 | 7
